Experimental data from PubChem BioAssay AID488969 (Vanderbilt High Throughput Screening Facility, 2010).
Over roughly 110,000 compounds, “z-score” has its median near -0.1; the highest 2% begin near 2. The sample holds the highest values, similar compounds and a random draw of the others, so the mix is not that of the screen. Calls of active or inactive are those of the source.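 Rule for the calls: active = z-score in the third read window above 3 or below -3; inactive = the rest.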

Biological target: Metabotropic glutamate receptor 8 (Rattus norvegicus) (UniProt P70579)
Sequence (P70579 whole entry, looked up): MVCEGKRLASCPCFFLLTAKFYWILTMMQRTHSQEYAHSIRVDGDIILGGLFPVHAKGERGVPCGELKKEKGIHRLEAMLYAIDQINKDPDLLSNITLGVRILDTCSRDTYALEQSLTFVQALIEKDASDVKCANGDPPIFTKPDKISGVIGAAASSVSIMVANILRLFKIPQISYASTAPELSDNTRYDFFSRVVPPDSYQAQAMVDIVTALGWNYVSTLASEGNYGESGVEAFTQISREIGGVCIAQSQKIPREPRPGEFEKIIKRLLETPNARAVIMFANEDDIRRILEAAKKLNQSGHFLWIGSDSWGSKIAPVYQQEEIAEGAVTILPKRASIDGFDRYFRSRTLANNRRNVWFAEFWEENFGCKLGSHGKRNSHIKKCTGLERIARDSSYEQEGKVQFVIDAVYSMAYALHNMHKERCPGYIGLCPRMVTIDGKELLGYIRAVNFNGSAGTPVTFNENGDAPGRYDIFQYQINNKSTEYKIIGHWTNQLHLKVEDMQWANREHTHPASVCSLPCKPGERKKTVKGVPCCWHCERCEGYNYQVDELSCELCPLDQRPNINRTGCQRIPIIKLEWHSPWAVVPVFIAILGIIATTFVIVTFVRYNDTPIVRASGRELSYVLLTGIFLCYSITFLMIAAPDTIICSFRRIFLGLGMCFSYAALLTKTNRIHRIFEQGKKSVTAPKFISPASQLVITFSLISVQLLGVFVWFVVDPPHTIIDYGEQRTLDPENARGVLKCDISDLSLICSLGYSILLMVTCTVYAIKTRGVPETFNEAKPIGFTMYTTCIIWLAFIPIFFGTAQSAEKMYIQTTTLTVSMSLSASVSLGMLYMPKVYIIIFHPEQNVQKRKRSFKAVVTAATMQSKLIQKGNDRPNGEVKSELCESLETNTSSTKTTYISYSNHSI
Test: rat mGluR8 modulators via GIRK flux, primary screen, cell-based, thallium flux, HTS (AID 488969)
Details: HEK293 rat mGluR8, GIRK (G protein-gated inwardly rectifying potassium channel) thallium flux, FluoZin2; at 10 µM; stronger effect = higher value

| Structure (SMILES) | z-score |
| --- | --- |
| Cc1ccc(C)c(C2(O)CC(C)N(C)CC2C)c1 (stereo not given) | 0.0958 |
| O=c1c(C=NCc2cccs2)c(O)n(C2CCCCC2)c(=O)n1C1CCCCC1 | -0.421 |
| CN(C)C(=O)Oc1ccc(OC(=O)N(C)C)cc1 | 0.415 |
| CCCC(=O)Nc1cc(C(=O)N2CCC3(CC2)OCCO3)ccc1S(=O)(=O)c1ccc(C)cc1 | -0.0584 |
| Cn1cccc1CNCCc1ccc(F)cc1 | -0.24 |
| OC(Cc1ccccc1)(c1ccccc1)C1CN2CCC1CC2 (stereo not given) | 2 |
| O=C(COc1ccccc1)c1cn(Cc2ccccc2)c2ccccc12 | -0.418 |
| CC(=O)Nc1ccc(OC(=O)c2ccccc2N)cc1 | 0.06 |
| CC1=NN(c2ccccc2)C(=O)C1/C=C1\C(=O)NC(=O)N(c2cc(C)cc(C)c2)C1=O (stereo not given) | -0.0364 |
| CCOC(=O)C1CCN(/C=C2/C(=O)NC(=O)N(c3ccc(OCC)cc3)C2=O)CC1 | 0.14 |
| CCN(CC)Cc1c[nH]c2ccccc12 | -0.122 |
| CCC(=O)OC1(c2cccc(C)c2)CC(C)N(C)CC1C (stereo not given) | 0.852 |
| CCN1CC=C(c2c[nH]c3ccccc23)CC1 | 2.05 |
| O=C(CN1C(=O)CN=C(c2ccccc2Cl)c2cc(Cl)ccc21)NCc1ccco1 | 2.98 |
| O=c1[nH]c(=O)n(Cc2ccccc2)c(O)c1C=Nc1ccc(CN2CCOCC2)cc1 | -0.0494 |
| CCN1CCN(c2ncnc3ccc(Br)cc23)CC1 | 0.327 |
| CC1(C)CN=C(Nc2ccc(F)c(F)c2)S1 | -0.117 |
| O=C(c1ccccc1F)c1cn(Cc2ccccc2)c2ccccc12 | -0.253 |
| O=C(Nc1ccc(Cl)cc1)Nc1nccs1 | 8.34 (active) |
| c1ccc2c(CCNCc3ccc4c(c3)OCO4)c[nH]c2c1 | 2.19 |
| CCCCCCCSc1cc(OC)c(CCNC)cc1OC | 2.15 |
| COc1cc2[nH]c(=O)n(-c3ccccc3)c(=O)c2cc1OC | -0.252 |
| Cc1ccc(OP(=O)(NCc2ccccc2)Oc2ccc(C)cc2)cc1 | -0.00664 |

| Structure (SMILES) | z-score |
| --- | --- |
| CCCCCn1c(=O)c(C(=O)Nc2c(C)n(C)n(-c3ccccc3)c2=O)c(O)c2ccccc21 | -0.252 |
| Cc1noc(C)c1C(=O)N1CCC2(CC1)OCCO2 | -0.294 |
| O=c1[nH]c2ccccc2c(=O)n1-c1cccc(Cl)c1 | -0.0839 |
| CCOc1ccc(N=Cc2c(O)n(C(C)(C)C)c(=O)[nH]c2=O)cc1 | -0.283 |
| CCS(=O)(=O)N1CCCC(C(=O)N2CCC3(CC2)OCCO3)C1 (stereo not given) | 0.0065 |
| c1ccc(CNCCc2ccc3c(c2)OCO3)nc1 | -0.496 |
| O=C(NC(Cc1ccccc1)C(=O)N1CCC2(CC1)OCCO2)C1CCCCC1 (stereo not given) | 0.317 |
| O=C(c1cc2ccccc2oc1=O)N1CCC2(CC1)OCCO2 | 0.602 |
| CCCCCCCC(=O)NC(Oc1ccccc1[N+](=O)[O-])C(Cl)(Cl)Cl (stereo not given) | 0.238 |
| COc1ccc(CCN(C)Cc2c(F)cccc2F)cc1OC | 0.419 |
| COCCn1c(-c2ccccc2)cc(C(=O)O)c1C | 2.06 |
| O=c1c2ccccc2nc(CSc2ncnc3nc[nH]c23)n1-c1ccc(Cl)c(Cl)c1 | -0.202 |
| CCOC(=O)C1=C(N)OC(C)=C(C(=O)OCCOC)C12C(=O)Nc1ccccc12 (stereo not given) | 0.399 |
| Cc1nn(Cc2ccccc2)c(Cl)c1C(=O)OC(C)C(=O)Nc1ccc(F)cc1Cl (stereo not given) | 0.0724 |
| CCN(c1ccc(C(O)(C(=O)OC)C(F)(F)F)cc1)S(=O)(=O)c1ccc(C)cc1 (stereo not given) | 1.21 |
| C/C(=N\Nc1ccccc1)c1c(O)n(C)c(=O)n(C)c1=O | 3.74 (active) |
| Cc1ccc(Cc2c(C)nc3nc(SCC(=O)N4CCC5(CC4)OCCO5)nn3c2C)cc1 | -0.0184 |
| O=[N+]([O-])c1cc2c(cc1CNCCc1ccc3c(c1)OCO3)OCO2 | 0.309 |
| COC(=O)c1ccccc1-n1c(C)nc2ccccc2c1=O | -0.159 |
| Cn1c(O)c(C=NCCN2CCNCC2)c(=O)n(C)c1=O | -0.337 |
| CC(=O)OC1C2CCC1C(N1CCCC1)CC2 (stereo not given) | -0.278 |
| CC(=NCC1CCCO1)c1c(O)n(-c2ccc(C)cc2)c(=O)[nH]c1=O (stereo not given) | 2.68 |
